An excerpt weighted towards active compounds, which were near 2.2% of everything screened.
Shn3 inh set2 = inhibitors of Schnurri-3 3'UTR reporter in osteoblasts | Clone20 osteoblast Shn3 3'UTR firefly luciferase, 24 h | inhibition, % at 12.5 µM | 0.52% of 360,000 active | AID 588674;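 active = mean inhibition of at least 75% with every replicate also reaching 75%; inconclusive = mean inhibition at least 75% but some replicate below; inactive = mean inhibition below 75%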;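 note: 0% = median of neutral control wells and 100% = pilot-screen positive control compound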
EWS-Fli inh = inhibitors of EWS/Fli oncoprotein transcriptional activity. inhibition, % at 12.6 µM. AID 651661. 0.67% of 350,000 active. A673 NR0B1-luciferase reporter, viability-normalised;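 active = mean inhibition of at least 50% after viability correction, with every replicate also passing that limit; inconclusive = mean reaches 50% but only one of two replicates passes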;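 note: firefly luciferase signal divided by Alamar Blue viability fluorescence both relative to DMSO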
TRPM1 prom inh = inhibitors of MITF-driven TRPM1 promoter in melanoma cells. SK-MEL-5 TRPM1 promoter luciferase, 24 h. inhibition, % at 12.5 µM. 0.83% of 330,000 active. AID 488899;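 active = mean inhibition across replicates of 60% or more, whatever share of single replicates reaches that level; inconclusive = some that reach 60%, reason not given; inactive = mean inhibition across replicates below 60%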
PAX8 reporter = lowers PAX8-driven luciferase in RMG-I cells | RMG-I TPO-luciferase reporter, SteadyGlo, 24 h | inhibition, % at 12.6 µM | 1.2% of 360,000 active;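 active = mean replicate inhibition at least 60% with every replicate also reaching 60%; inconclusive = only one of the two criteria is met; inactive = mean below 60% and not all replicates reaching 60%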;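 note: luciferase light reporting Pax8 driven TPO promoter activity; plate controls were median of neutral control wells for no effect and mitoxantrone controls for full effect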
LMP1 NFkB inh = reduces LMP1-driven NF-kappaB luciferase signal. inhibition, % at 12.5 µM. LMP1-induced NF-kappaB luciferase reporter cells, luminescence. 0.69% of 350,000 active; in the data active = inhibition above about 41%; inconclusive = no clear call, values can overlap the other calls;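 note: 0% = neutral control wells and 100% = reference inhibitor control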
LGR2 antag = inhibitors of bursicon-induced Drosophila LGR2 receptor cAMP signaling | HEK293 LGR2, CRE-luciferase, bursicon-stimulated, 4 h | 0.35% of 380,000 active | inhibition, % at 9.99 µM | AID 720647;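 active = drop in luminescence signal, shown as inhibition above about 50% in the replicate tests, limit read from the data, passing the limit was not always enough; inconclusive = probably only some replicates passing the limit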;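 note: agonist challenge used bursicon conditioned medium at about half maximal strength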
* = called active by the depositor.

`CC(C)N=c1scc(-c2cccs2)n1/N=C/c1ccc(O)c(O)c1O` gave Shn3 inh set2 88*, TRPM1 prom inh -2, PAX8 reporter -5, LMP1 NFkB inh -22 and LGR2 antag -37.
CCCCCOc1ccc(NS(C)(=O)=O)cc1 was read as Shn3 inh set2 -25, TRPM1 prom inh -28 and LMP1 NFkB inh 78*.
`CCc1ccc(/C=C2\SC(=S)N(CCCC(=O)Nc3ccccn3)C2=O)cc1` gave Shn3 inh set2 36, TRPM1 prom inh 34 and LMP1 NFkB inh 52*.
CC(=O)N/C(=C\c1ccccc1)C(=O)OCC(=O)NC1CCCC1 was read as Shn3 inh set2 -7, EWS-Fli inh 4, TRPM1 prom inh -3, PAX8 reporter 150*, LMP1 NFkB inh 2 and LGR2 antag 33.
For C[C@H]1CN([C@@H](C)CO)C(=O)CCCn2cc(nn2)CO[C@@H]1CN(C)Cc1ccc2cccnc2c1 the results were EWS-Fli inh 5, PAX8 reporter 4 and LGR2 antag -5.
`COc1ccc(NC(=O)N(C)C[C@H]2Oc3ccc(NS(=O)(=O)c4c(C)noc4C)cc3CC(=O)N([C@@H](C)CO)C[C@H]2C)cc1` gave EWS-Fli inh -3 and LGR2 antag 15.
`COc1ccc(NC(=O)N(C)C[C@H]2Oc3c(NS(=O)(=O)c4ccc(OC)cc4)cccc3C(=O)N([C@@H](C)CO)C[C@H]2C)cc1` gave EWS-Fli inh 2, PAX8 reporter -14 and LGR2 antag -12.
Screening COC(=O)CNc1nc(C2CC2)nc2c1nnn2Cc1ccccc1Cl returned Shn3 inh set2 -1, TRPM1 prom inh 11 and LMP1 NFkB inh 15.
For Cc1cc(NC(=O)CSc2nc3c(c(=O)n2CCc2ccccc2)SC(C)C3)no1 (stereo unspecified) the results were Shn3 inh set2 5, EWS-Fli inh 5, TRPM1 prom inh -1, PAX8 reporter 11 and LMP1 NFkB inh 77*.
Screening COc1cccc(NC(=O)N2CC3(C2)[C@H](c2ccccc2)[C@@H](CO)N3C(=O)C2CC2)c1 returned EWS-Fli inh 0, PAX8 reporter -33 and LGR2 antag -12.
Screening CCCC(=O)N1CCN(c2ccc(NC(=O)c3cc4ccccc4o3)cc2Cl)CC1 returned Shn3 inh set2 91*, TRPM1 prom inh inconclusive and LMP1 NFkB inh 24.
Screening CC(C)NC(=O)Nc1ccc2c(c1)C(=O)N([C@H](C)CO)C[C@H](C)[C@@H](CN(C)C(=O)Nc1ccc3c(c1)OCO3)OCCCC[C@H](C)O2 returned EWS-Fli inh -48, PAX8 reporter 11 and LGR2 antag -1.
Screening C[C@@H]1CN([C@@H](C)CO)C(=O)CCCn2cc(nn2)CO[C@@H]1CN(C)S(=O)(=O)c1ccc(-c2ccccc2)cc1 returned EWS-Fli inh 12, PAX8 reporter 5 and LGR2 antag -9.
`CCOC(=O)Nc1nc2ccc(Cn3cccc3)cc2[nH]1` gave Shn3 inh set2 -15, EWS-Fli inh 51*, TRPM1 prom inh -7, LMP1 NFkB inh 0 and LGR2 antag -33.
CN=C1SC(CC(=O)Nc2c(C)cccc2C)C(=O)N1/N=C/c1cccs1 (stereo unspecified) was read as Shn3 inh set2 1, EWS-Fli inh 5, TRPM1 prom inh -2, PAX8 reporter 4, LMP1 NFkB inh 11 and LGR2 antag 3.
Screening O=C(C1CCN(S(=O)(=O)N2CCCC2)CC1)N1CCCCC1 returned Shn3 inh set2 11, TRPM1 prom inh -5 and LMP1 NFkB inh -2.
`Oc1ccc(-c2csc(Nc3cccc4ccccc34)n2)cc1O` gave Shn3 inh set2 87*, EWS-Fli inh 20, TRPM1 prom inh -10, PAX8 reporter 12, LMP1 NFkB inh -4 and LGR2 antag 8.
Screening O=S(=O)(c1ccc2c(c1)OCCO2)N1CCN(c2ncnc3sccc23)CC1 returned Shn3 inh set2 89*, EWS-Fli inh 39, TRPM1 prom inh 3, PAX8 reporter 21, LMP1 NFkB inh 19 and LGR2 antag 12.
For CN1c2ccc(C3=CCCCC3)cc2[C@@H]2[C@@H](CCN2C(=O)NC2CCCCC2)[C@H]1CO the results were EWS-Fli inh -3, PAX8 reporter 4 and LGR2 antag -13.
`OC(c1cc(-c2cccc(Cl)c2)nc2ccccc12)C1CCCCN1` (stereo unspecified) gave Shn3 inh set2 90*, EWS-Fli inh -3, TRPM1 prom inh 98*, PAX8 reporter 6, LMP1 NFkB inh -37 and LGR2 antag 13.
Cc1nnc(N/N=C/c2ccccc2O)n1N was read as Shn3 inh set2 -8, EWS-Fli inh 2, TRPM1 prom inh -6, PAX8 reporter 50, LMP1 NFkB inh 8 and LGR2 antag -7.
Screening CN1C(=O)c2cc(NC(=O)C3CCOCC3)ccc2OC[C@@H]2O[C@H](CC(=O)O)CC[C@@H]21 returned EWS-Fli inh -1, PAX8 reporter 16 and LGR2 antag -11.
`COc1cccc(-c2ccc([C@H]3[C@@H](CO)N(C(=O)c4ccccn4)[C@H]3C#N)cc2)c1` gave EWS-Fli inh -9, PAX8 reporter 83* and LGR2 antag 66*.
COc1cccc(NC(=O)N2CC(=O)N3[C@H](CO)[C@H](c4ccc(C#CC5CCCC5)cc4)[C@@H]3C2)c1 was read as EWS-Fli inh 20, PAX8 reporter 23 and LGR2 antag 16.
O=C(CCl)Nc1cccc(-c2cnc3ccccc3n2)c1 was read as Shn3 inh set2 -262, TRPM1 prom inh 73*, PAX8 reporter -78 and LMP1 NFkB inh -32.
`Cn1c(/C(C#N)=C/c2ccc(-c3ccc(S(N)(=O)=O)cc3)o2)nc2ccccc21` gave Shn3 inh set2 28, TRPM1 prom inh 57, PAX8 reporter 76*, LMP1 NFkB inh -33 and LGR2 antag 44.
Screening CC(C)NC(=O)Nc1ccc2c(c1)C(=O)N([C@H](C)CO)C[C@H](C)[C@@H](CN(C)C(=O)c1ccncc1)OCCCC[C@H](C)O2 returned PAX8 reporter -9 and LGR2 antag -3.
For COc1ccc(S(=O)(=O)N(C)C[C@H]2OCCCC[C@H](C)Oc3ccc(NS(=O)(=O)c4ccc(C)cc4)cc3C(=O)N([C@@H](C)CO)C[C@@H]2C)cc1 the results were EWS-Fli inh 3, PAX8 reporter inconclusive and LGR2 antag 13.
Screening CN1C[C@@H]2[C@H](c3ccccc31)[C@H](CO)N2Cc1ccccc1Cl returned EWS-Fli inh 7, PAX8 reporter 109* and LGR2 antag 11.
Screening CC[C@H](C)[C@@H](C(=O)NCCCCCCCCCCC(=O)N1CCN(C(=O)OC(C)(C)C)CC1)n1cc(CCCCCNC(=O)OC(C)(C)C)nn1 returned Shn3 inh set2 89*, EWS-Fli inh 23, TRPM1 prom inh 65*, PAX8 reporter 63*, LMP1 NFkB inh 19 and LGR2 antag 27.
